Laboratory results published in PubChem BioAssay (EPA / NIEHS).
Inconclusive results are not listed. Active and inactive are the calls of the source. How the source made its calls, unless noted: active means hit-call score of the fitted dose curve at least 0.9, where 1 is the maximum; inactive means score below 0.9.

Key:
[1] = CCTE_Harrill_HTTr_Viability_MCF7: CCTE's 6-hour Cell Viability Assessment for the High-Throughput Transcriptomics (HTTr) Platform, in MCF-7 cells cultured in DMEM + 10% fetal bovine serum, Harrill Lab (AID 2284010)
Outline: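 Propidium iodide exclusion, imaged by high-content analysis, gauged viability after a six-hour exposure across eight concentrations. Cells were MCF-7 grown in DMEM with 10% fetal bovine serum; fits run in both directions against DMSO.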

[2] = UKN2_HCS_IMR90_neural_migration: University of Konstanz (UKN) Leist Lab Neural Crest Cell Migration Assay in human induced IMR90 Pluripotent Stem Cells (UKN2) (AID 2284204); conditions: actives raise or lower the signal
Outline: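 High-content imaging of calcein-AM and Hoechst stained cells quantifies migration into a stopper-defined gap after 24 h compound exposure. Neural crest cells from IMR90 iPSC migrated 24 h in EGF/FGF N2-S medium before dosing; DMSO baseline.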

[3] = UKN2_HCS_IMR90_cell_viability: Viability Assessment in the University of Konstanz (UKN) Leist Lab Neural Crest Cell Migration Assay in human induced IMR90 Pluripotent Stem Cells (UKN2) (AID 2284233);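 further: cells exposed to compound for 24 h after a 24 h migration phase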
Outline: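 After calcein-AM/Hoechst staining, viability is quantified by high-content fluorescence imaging, relative to DMSO, in iPSC (IMR90)-derived neural crest cells. Exposure lasts 24 h, starting after a 24 h migration period on PLO/laminin/fibronectin coating.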

[4] = CCTE_Shafer_MEA_dev_firing_rate_mean: CCTE's Neural Network Formation Assay for Mean Firing Rate, Shafer Lab (AID 2284031);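 on AC50: curve fitted for loss of firing so AC50 reflects decreased mean firing rate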
Outline: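 Spike frequency (spikes/recording length, averaged over active electrodes) was recorded on days 5, 7, 9 and 12 and collapsed to AUC; rat cortical cultures received compound continuously over 12 days of network development.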

[5] = CCTE_Shafer_MEA_dev_per_burst_spike_percent: CCTE's Neural Network Formation Assay for Percent of Spikes in a Burst, Shafer Lab (AID 2284032);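 on AC50: fitted as a decrease in burst spike percentage below DMSO baseline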
Outline: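 Value is trapezoidal AUC over recordings on days 5, 7, 9 and 12 of the well-mean fraction of spikes falling in single-electrode bursts; rat cortical cultures exposed continuously from plating, treatment renewed DIV 5 and 9, fitted downward against DMSO.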

[6] = CCTE_Shafer_MEA_dev_active_electrodes_number: CCTE's Neural Network Formation Assay for Number of Active Electrodes, Shafer Lab (AID 2284040; active means hit-call score of the fitted dose curve at least 0.9, where 1 is the maximum;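 on AC50: potency for loss of active electrodes versus DMSO so lower counts are hits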)
Outline: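 Counts electrodes per well firing at least 5 spikes/min, recorded on days 5, 7, 9 and 12 in rat cortical cultures dosed continuously from plating (treatment refreshed DIV 5, 9). Value is the area under the curve over recordings, fitted downward relative to DMSO.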

[7] = CCTE_Shafer_MEA_dev_bursting_electrodes_number: CCTE's Neural Network Formation Assay for Number of Bursting Electrodes, Shafer Lab (AID 2284043; active means hit-call score of the fitted dose curve at least 0.9, where 1 is the maximum;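 on AC50: potency is for loss of bursting electrodes relative to DMSO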)
Outline: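 Number of electrodes reaching ≥1 burst every 2 min was recorded at DIV 5, 7, 9 and 12 and collapsed as trapezoidal area under the curve. Cultures were rat cortical neurons on MEA plates, dosed continuously from plating with medium and treatment refreshed on DIV 5 and 9.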

[8] = CCTE_Shafer_MEA_dev_per_burst_interspike_interval: CCTE's Neural Network Formation Assay for Burst Interspike Interval, Shafer Lab (AID 2284044);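 on AC50: potency for a decrease of within-burst interspike interval below DMSO level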
Outline: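 Primary rat cortical neurons on 48-well MEA plates, exposed from day 0 through day 12, treatment renewed at DIV 5 and 9. Within-burst interspike interval recorded days 5, 7, 9, 12, well-averaged, summarised as AUC; negative fit versus DMSO.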

[9] = CCTE_Shafer_MEA_dev_burst_duration_mean: CCTE's Neural Network Formation Assay for Mean Burst Duration, Shafer Lab (AID 2284045);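 on AC50: curve fitted for loss meaning shorter burst duration than DMSO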
Outline: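 Mean single-electrode burst duration (first to last spike), averaged over bursting electrodes per well, then integrated as area-under-curve across recordings at days 5, 7, 9 and 12. Rat cortical cultures on MEAs, compound present from plating, refreshed at feeds.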

[10] = CCTE_Shafer_MEA_dev_interburst_interval_mean: CCTE's Neural Network Formation Assay for Mean Interburst Interval, Shafer Lab (AID 2284046);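 further: well-mean interburst interval of bursting electrodes as AUC over four recording days; curve fitted for decrease in interburst interval relative to DMSO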
Outline: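 Developing rat cortical networks on 48-well MEAs receive compound from the day of plating. Burst intervals from each active electrode are averaged per well, and AUC over the recording days is fitted in the negative direction against DMSO.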

[11] = CCTE_Shafer_MEA_dev_inter_network_spike_interval_mean: CCTE's Neural Network Formation Assay for Mean Inter-network Spike Interval, Shafer Lab (AID 2284047);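 on AC50: potency for a decrease in mean inter-network spike interval below DMSO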
Outline: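 Rat cortical cultures, 1.5 x 10^5 cells/well on 48-well MEA plates; continuous exposure days 0–12, medium and compound refreshed DIV 5, 9. Mean time between consecutive network-spike peaks; AUC across DIV 5/7/9/12; DMSO baseline, negative fitting direction.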

[12] = CCTE_Shafer_MEA_dev_network_spike_number: CCTE's Neural Network Formation Assay for Number of Network Spikes, Shafer Lab (AID 2284048);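 further: synchronized bursts across electrodes counted on days 5 7 9 12 and integrated as AUC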;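 on AC50: fit as a loss of signal meaning fewer network spikes than DMSO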
Outline: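 Number of network spikes (coordinated firing across electrodes) recorded on days 5, 7, 9 and 12 and summarised as area under the curve. Rat cortical cultures on MEA, continuous compound exposure with full medium/treatment exchange at DIV 5 and 9.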

[13] = CCTE_Shafer_MEA_dev_network_spike_peak: CCTE's Neural Network Formation Assay for Mean Number of Electrodes in Network Spike, Shafer Lab (AID 2284049);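 on AC50: fitted for loss of signal meaning fewer electrodes in network spikes than DMSO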
Outline: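 Rat cortical primary culture, 1.5 x 10^5 cells/well, 48-well MEA (16 electrodes/well). Dosing day 0 through DIV 12, full media/compound exchange DIV 5, 9. AxIS adaptive spike detection; AUC over days 5/7/9/12; loss-of-signal vs DMSO.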

[14] = CCTE_Shafer_MEA_dev_spike_duration_mean: CCTE's Neural Network Formation Assay for Mean Spike Duration, Shafer Lab (AID 2284051);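 further: mean network spike duration pooled as area under curve over DIV 5 to 12 recordings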;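 on AC50: potency for a decrease in mean network spike duration versus DMSO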
Outline: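 Readout is the average length of network spikes, clustered firing across electrodes, summed over DIV 5, 7, 9 and 12 as area under the curve. Neurons from rat cortex developed networks on MEA plates under continuous 12-day exposure.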

[15] = CCTE_Shafer_MEA_dev_network_spike_duration_std: CCTE's Neural Network Formation Assay for Standard Deviation of Network Spike Duration, Shafer Lab (AID 2284052);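 further: hits are decreases in network spike duration SD versus DMSO vehicle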
Outline: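 Read-out is the trapezoidal area-under-the-curve across recordings made on days 5, 7, 9 and 12, fitted in the negative direction against DMSO baseline. Neurons were primary rat cortical cells treated from day 0, with treatment renewed at each feed.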

[16] = CCTE_Shafer_MEA_dev_per_network_spike_spike_number_mean: CCTE's Neural Network Formation Assay for Mean Number of Spikes in a Network Spike, Shafer Lab (AID 2284053);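 on AC50: fitted as decrease in spikes per network spike relative to DMSO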
Outline: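 Continuous twelve-day exposure of developing rat cortical networks grown over 16 microelectrodes per well; spontaneous firing is captured at four time points, and the per-network-spike spike number is integrated over development by trapezoidal AUC.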

[17] = CCTE_Shafer_MEA_dev_per_network_spike_spike_percent: CCTE's Neural Network Formation Assay for Percent of Spikes in a Network Spike, Shafer Lab (AID 2284054)
Outline: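 Metric: fraction of spikes falling in a 0.05 s window at network-spike peaks. Recordings were made on days 5, 7, 9 and 12 and collapsed by trapezoidal AUC. Cultures were rat cortical neurons on MEA plates, dosed continuously from plating, re-dosed at media changes.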

[18] = CCTE_Shafer_MEA_dev_AB: CCTE's Alamar Blue Assay for Cytotoxicity in the Neural Network Formation Assay, Shafer Lab (AID 2284083; active means hit-call score of the fitted dose curve at least 0.9, where 1 is the maximum;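 further: resazurin reduction fluorescence as viability of cultured neurons; twelve days of exposure from plating with re-dosing on DIV 5 and 9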)
Outline: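 Fluorescent resazurin reduction serves as the viability read-out, with DMSO as negative control and baseline. Cells were primary rat cortical neurons grown on MEA plates and dosed from day 0 to day 12, treatment renewed on DIV 5 and 9.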

[19] = CCTE_Shafer_MEA_dev_mutual_information_norm: CCTE's Neural Network Formation Assay for Mutual Information Normalization, Shafer Lab (AID 2284091);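 on AC50: mutual information between electrodes summarised as area under curve across four recording days; potency is for a decrease in mutual information relative to DMSO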
Outline: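 Shared information across electrodes, tracked on days 5, 7, 9 and 12 of network development and collapsed as trapezoidal area under the curve. Rat cortical cultures were treated continuously from plating, with treatment renewed at feeds on DIV 5 and 9; DMSO baseline, negative-direction fit.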

[20] = CCTE_Shafer_MEA_dev_correlation_coefficient_mean: CCTE's Neural Network Formation Assay for Mean Correlation Coefficient, Shafer Lab (AID 2284093);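 on AC50: well mean pairwise spike train correlation integrated as AUC over recording days 5 to 12; potency fitted for loss of correlation relative to DMSO vehicle wells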
Outline: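 Read-out: well-mean correlation coefficient of spike trains between electrode pairs, collapsed over four recording days as trapezoidal area-under-the-curve. Developing rat cortical neuron networks grown on MEAs received test chemical continuously from plating.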

Structure (SMILES): COCCOC(C)=O
- outcome [1]: inactive

Structure (SMILES): Clc1c(Cl)c(Cl)c2c(c1Cl)Oc1c(Cl)c(Cl)c(Cl)c(Cl)c1O2
- outcome [1]: inactive

Structure (SMILES): CNC(=O)Oc1cccc(C(C)C)c1
- outcome [1]: inactive

Structure (SMILES): [O-][Cl+3]([O-])([O-])O
- outcome [1]: inactive
- outcome [2]: inactive
- outcome [3]: inactive

Structure (SMILES): CC1(C)C(C=C(Cl)Cl)C1C(=O)O[C@H](C#N)c1cccc(Oc2ccccc2)c1 (stereo partly specified)
- AC50 [4]: 0.711 µM (active)
- AC50 [5]: 4.59 µM (active)
- AC50 [6]: 4.44 µM (active)
- AC50 [7]: 3.6 µM (active)
- AC50 [8]: 2.89 µM (active)
- AC50 [9]: 0.65 µM (active)
- AC50 [10]: 8.7 µM (active)
- AC50 [11]: 1.03 µM (active)
- AC50 [12]: 7.66 µM (active)
- AC50 [13]: 2.75 µM (active)
- AC50 [14]: 2.95 µM (active)
- AC50 [15]: 3.1 µM (active)
- AC50 [16]: 2.74 µM (active)
- AC50 [17]: 7.68 µM (active)
- AC50 [18]: 5.41 µM (active)
- AC50 [19]: 2.9 µM (active)
- AC50 [20]: 4.48 µM (active)
- outcome [2]: inactive
- outcome [3]: inactive

Structure (SMILES): CC(C)(C)OOC(C)(C)C#CC(C)(C)OOC(C)(C)C
- outcome [1]: inactive

Structure (SMILES): O=c1[nH]c2c(c(=O)n1C1CCCCC1)CCC2
- outcome [1]: inactive

Structure (SMILES): NCCc1cc(O)c(O)cc1O
- outcome [4]: inactive
- AC50 [5]: 6.25 µM (active)
- AC50 [6]: 4.79 µM (active)
- AC50 [7]: 4.29 µM (active)
- outcome [8]: inactive
- outcome [9]: inactive
- outcome [10]: inactive
- outcome [11]: inactive
- outcome [12]: inactive
- AC50 [13]: 6.57 µM (active)
- AC50 [14]: 5.15 µM (active)
- outcome [15]: inactive
- AC50 [16]: 4.47 µM (active)
- AC50 [17]: 10.1 µM (active)
- AC50 [18]: 9.87 µM (active)
- AC50 [19]: 3.2 µM (active)
- AC50 [20]: 5.28 µM (active)

Structure (SMILES): CC(C)CC(C)c1sccc1NC(=O)c1cn(C)nc1C(F)(F)F (stereo unspecified)
- AC50 [2]: 65.6 µM (active)
- AC50 [3]: 77.1 µM (active)

Structure (SMILES): C=CCN1CC[C@]23c4c5ccc(O)c4O[C@H]2C(=O)CC[C@@]3(O)[C@H]1C5
- outcome [4]: inactive
- outcome [5]: inactive
- outcome [8]: inactive
- outcome [9]: inactive
- outcome [10]: inactive
- outcome [11]: inactive
- outcome [12]: inactive
- outcome [13]: inactive
- outcome [14]: inactive
- outcome [15]: inactive
- outcome [16]: inactive
- outcome [17]: inactive
- outcome [19]: inactive
- outcome [20]: inactive

Structure (SMILES): CC(=O)[O-].[Tl+]
- outcome [4]: inactive
- outcome [5]: inactive
- outcome [6]: inactive
- outcome [7]: inactive
- outcome [8]: inactive
- outcome [9]: inactive
- outcome [10]: inactive
- outcome [11]: inactive
- outcome [12]: inactive
- outcome [13]: inactive
- outcome [14]: inactive
- AC50 [15]: 12.1 µM (active)
- outcome [16]: inactive
- outcome [17]: inactive
- outcome [18]: inactive
- outcome [19]: inactive
- outcome [20]: inactive
- outcome [2]: inactive
- AC50 [3]: 90 µM (active)

Structure (SMILES): CCOP(=O)(OCC)SCSC(C)(C)C
- outcome [4]: inactive
- outcome [5]: inactive
- AC50 [6]: 16.2 µM (active)
- AC50 [7]: 9.83 µM (active)
- outcome [8]: inactive
- outcome [9]: inactive
- outcome [10]: inactive
- outcome [11]: inactive
- outcome [12]: inactive
- AC50 [13]: 49.5 µM (active)
- outcome [14]: inactive
- outcome [15]: inactive
- outcome [16]: inactive
- outcome [17]: inactive
- AC50 [18]: 90.6 µM (active)
- outcome [19]: inactive
- outcome [20]: inactive
- outcome [2]: inactive
- outcome [3]: inactive

Structure (SMILES): COP(=O)(OC)SCN1C(=O)c2ccccc2C1=O
- outcome [4]: inactive
- outcome [5]: inactive
- outcome [6]: inactive
- outcome [7]: inactive
- outcome [8]: inactive
- outcome [9]: inactive
- outcome [10]: inactive
- outcome [11]: inactive
- outcome [12]: inactive
- outcome [13]: inactive
- outcome [14]: inactive
- outcome [15]: inactive
- outcome [16]: inactive
- outcome [17]: inactive
- outcome [18]: inactive
- outcome [19]: inactive
- outcome [20]: inactive
- outcome [2]: inactive
- outcome [3]: inactive

Structure (SMILES): CC1(C)C(C=C(Cl)c2ccc(Cl)cc2)C1C(=O)OC(C#N)c1ccc(F)c(Oc2ccccc2)c1 (stereo unspecified)
- AC50 [4]: 4.24 µM (active)
- AC50 [5]: 13 µM (active)
- AC50 [6]: 12.8 µM (active)
- AC50 [7]: 12.9 µM (active)
- AC50 [8]: 7.6 µM (active)
- outcome [9]: inactive
- AC50 [10]: 13.6 µM (active)
- AC50 [11]: 4.11 µM (active)
- AC50 [12]: 14.4 µM (active)
- AC50 [13]: 13.1 µM (active)
- AC50 [14]: 5.21 µM (active)
- AC50 [15]: 6.89 µM (active)
- AC50 [16]: 6.7 µM (active)
- AC50 [17]: 23.3 µM (active)
- AC50 [18]: 17.1 µM (active)
- AC50 [19]: 5.42 µM (active)
- AC50 [20]: 12.8 µM (active)
- outcome [2]: inactive
- outcome [3]: inactive
